Assay results reported in ChEMBL document CHEMBL1961873, “Compounds: GSK PKIS; Assays: Nanosyn kinase panel” (2012).

Target: RAC-gamma serine/threonine-protein kinase (Homo sapiens) (UniProt Q9Y243)
Details: at 1 µM

Chain of RAC-gamma serine/threonine-protein kinase (Homo sapiens) (Q9Y243 whole entry): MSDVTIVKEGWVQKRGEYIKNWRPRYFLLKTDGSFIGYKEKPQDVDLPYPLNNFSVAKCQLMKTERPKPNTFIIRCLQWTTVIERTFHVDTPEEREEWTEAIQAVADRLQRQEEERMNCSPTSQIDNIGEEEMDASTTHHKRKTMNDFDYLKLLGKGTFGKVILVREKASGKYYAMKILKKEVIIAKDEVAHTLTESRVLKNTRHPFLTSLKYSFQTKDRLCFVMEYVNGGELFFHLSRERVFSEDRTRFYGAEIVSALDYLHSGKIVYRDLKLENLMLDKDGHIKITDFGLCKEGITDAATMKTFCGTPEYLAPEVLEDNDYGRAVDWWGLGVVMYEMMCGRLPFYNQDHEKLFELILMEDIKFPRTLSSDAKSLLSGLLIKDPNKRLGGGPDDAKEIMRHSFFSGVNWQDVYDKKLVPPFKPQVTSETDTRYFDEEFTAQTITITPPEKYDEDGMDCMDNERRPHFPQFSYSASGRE

**Q.** With `CCc1cccc(CC)c1/C=C/c1cncc(C(=O)NC)c1` as the compound, how does the inhibition read?
**A.** 1.32%

**Q.** Which inhibition does the source give for `NC(=O)c1cc(-c2ccc(F)cc2)cc(-c2ccncc2)c1N` here?
**A.** 4.31%

**Q.** For `COc1cc(Nc2ncc3c(C)nc(-c4cccc(Oc5ccccc5)c4)n3n2)cc(OC)c1OC`, which inhibition is on record?
**A.** 1.43%

**Q.** With `C[C@@H](Oc1cc(-n2cnc3ccc(OC4CCN(C)CC4)cc32)sc1C(N)=O)c1ccccc1Cl` as the compound, how does the inhibition read?
**A.** -1.57%

**Q.** For `CN(c1ccc(NC(=O)Nc2c(Cl)cccc2Cl)cc1)c1ccnc(Nc2cccc(CS(C)(=O)=O)c2)n1`, which inhibition is on record?
**A.** -0.15%

**Q.** Which inhibition does the source give for `Cc1ccc(C(=O)NC2CCC2)cc1-c1ccc(C(=O)NCC2CC2)cc1` here?
**A.** 2.79%

**Q.** `COc1ccc2ncn(-c3cc(O[C@H](C)c4ccccc4Cl)c(C(N)=O)s3)c2c1` was tested. Which inhibition did it give?
**A.** -1.2%

**Q.** `CCC(=O)Nc1ccc(C)c(-c2ccc(C(=O)NCC3CC3)cc2)c1` was tested. Which inhibition did it give?
**A.** 2.4%

**Q.** For `CCS(=O)(=O)c1ccc(OC)c(Nc2ncc(-c3ccccc3Cl)o2)c1`, which inhibition is on record?
**A.** 0.93%

**Q.** For `Fc1ccc(-c2c(-c3ccncc3)nc3n2CCS3)cc1`, which inhibition is on record?
**A.** -0.46%

**Q.** `COC(=O)Nc1nc2ccc(Sc3ccc(NC(=O)Nc4cc(C(F)(F)F)ccc4F)cc3)cc2[nH]1` was tested. Which inhibition did it give?
**A.** 0.99%

**Q.** How did the inhibition turn out when `O=C(Nc1n[nH]c2cc(-c3cc(F)ccc3F)ccc12)C1CC1` was run?
**A.** 2.68%

**Q.** `CS(=O)(=O)CCNCc1cc(-c2cc3c(Nc4ccc(OCc5cccc(F)c5)c(Cl)c4)ncnc3s2)cs1` was tested. Which inhibition did it give?
**A.** 3.27%

**Q.** How did the inhibition turn out when `CCc1nccc2c1nc(-c1nonc1N)n2CC` was run?
**A.** 0.55%

**Q.** For `COc1cc(C)c(N(C)C(=O)CN(C)C)cc1Nc1nc(Nc2cccc(F)c2C(N)=O)c2cc[nH]c2n1`, which inhibition is on record?
**A.** -1.39%

**Q.** For `Nc1nccc(-c2c(-c3ccc(F)cc3)ncn2C2CCC(O)CC2)n1` (stereo not drawn), which inhibition is on record?
**A.** 0.5%

**Q.** Which inhibition does the source give for `O=C1NC(=O)C(c2cccc(Cl)c2)=C1Nc1ccc(Cl)c(C(=O)O)c1` here?
**A.** 0.58%

**Q.** Which inhibition does the source give for `CN(C)CCCNc1nccc(-c2c(-c3ccc(F)cc3)nn3cc(C(F)(F)F)ccc23)n1` here?
**A.** -2.29%

**Q.** `Fc1ccc(-c2nc3n(c2-c2ccncc2)CCS3)cc1` was tested. Which inhibition did it give?
**A.** -2.44%

Target: G protein-coupled receptor kinase 6 (Homo sapiens) (UniProt P43250);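 further: mean percent inhibition of GRK6, GSK PKIS screen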
Details: at 0.1 µM

Chain of G protein-coupled receptor kinase 6 (Homo sapiens) (P43250 whole entry, looked up): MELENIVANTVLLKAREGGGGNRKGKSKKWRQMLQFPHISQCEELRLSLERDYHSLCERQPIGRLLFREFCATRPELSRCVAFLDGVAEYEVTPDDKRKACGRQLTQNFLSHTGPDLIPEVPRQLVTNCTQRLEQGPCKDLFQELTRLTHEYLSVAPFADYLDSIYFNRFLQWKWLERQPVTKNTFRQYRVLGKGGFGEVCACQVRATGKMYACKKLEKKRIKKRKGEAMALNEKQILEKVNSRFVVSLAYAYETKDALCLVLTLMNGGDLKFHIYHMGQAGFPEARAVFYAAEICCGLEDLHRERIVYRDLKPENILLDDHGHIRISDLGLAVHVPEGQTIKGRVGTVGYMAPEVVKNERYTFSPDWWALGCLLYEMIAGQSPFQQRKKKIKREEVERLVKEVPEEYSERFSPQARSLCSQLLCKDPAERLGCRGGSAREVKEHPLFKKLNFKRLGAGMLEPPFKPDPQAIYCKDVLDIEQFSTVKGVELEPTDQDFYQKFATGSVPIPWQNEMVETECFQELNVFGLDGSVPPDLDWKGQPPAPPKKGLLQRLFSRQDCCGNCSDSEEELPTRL

**Q.** With `NC(=O)Cc1ccccc1Oc1nccc(-c2c(-c3ccc(F)cc3)ncn2C2CCNCC2)n1` as the compound, how does the inhibition read?
**A.** -1.33%

**Q.** Which inhibition does the source give for `NS(=O)(=O)c1ccc(Nc2cc(-c3ccc(O)c(F)c3)n[nH]2)cc1` here?
**A.** -2.35%

**Q.** For `Clc1ccc(CNc2nccc(-c3cnn4ncccc34)n2)cc1`, which inhibition is on record?
**A.** 5.42%

**Q.** Which inhibition does the source give for `COc1ccc2cc(-c3c(-c4ccncc4)nc(-c4ccc([S+](C)[O-])cc4C)n3C)ccc2c1` (stereo not drawn) here?
**A.** 2.06%

**Q.** How did the inhibition turn out when `NS(=O)(=O)c1ccc(N/N=C2\C(=O)Nc3ccc(-c4cnco4)cc32)cc1` was run?
**A.** -0.25%

**Q.** `O=C1Nc2ccccc2/C1=C/Nc1ccc(-n2cncn2)cc1` was tested. Which inhibition did it give?
**A.** 7.2%

**Q.** `Fc1ccc(-c2ncn(C3CCNCC3)c2-c2ccnc(Oc3ccc(Oc4ccccc4)cc3)n2)cc1` was tested. Which inhibition did it give?
**A.** 3.64%

**Q.** How did the inhibition turn out when `COc1cc2ncn(-c3cc(OCc4ccccc4C(F)(F)F)c(C(C)=O)s3)c2cc1OC` was run?
**A.** -0.96%

**Q.** `CN(C)CCOc1ccc(-c2cc(-c3ccc4c(c3)CCC4=NO)c(-c3ccncc3)o2)cc1` was tested. Which inhibition did it give?
**A.** -3.48%

**Q.** Which inhibition does the source give for `Cc1ccc(NC(=O)c2ccoc2)cc1-c1ccc(C(=O)NCC2CC2)cc1` here?
**A.** -0.54%

**Q.** With `O=C(Nc1n[nH]c2nc(-c3ccc(O)cc3)c(Br)cc12)C1CC1` as the compound, how does the inhibition read?
**A.** 11.6%

**Q.** How did the inhibition turn out when `COc1cc(N2CCN(C(C)C)CC2)ccc1Nc1nc(Nc2ccc(F)cc2C(=O)NC[C@@H](O)CO)c2cc[nH]c2n1` was run?
**A.** 9.59%

**Q.** Which inhibition does the source give for `COc1ccc2cc(-c3c(-c4ccncc4)nc(-c4ccc(S(C)(=O)=O)cc4C)n3C)ccc2c1` here?
**A.** 5.87%

**Q.** How did the inhibition turn out when `CCN(CC)Cc1ccc(Nc2nccc(-c3cnn4ncccc34)n2)cc1` was run?
**A.** 2.33%

**Q.** `c1ccc(Oc2ccc(Nc3ncc(-c4ccccc4)o3)cc2)cc1` was tested. Which inhibition did it give?
**A.** 2.54%

**Q.** Which inhibition does the source give for `CCc1cccc(CC)c1/C=C/c1cncc(C(=O)NC)c1` here?
**A.** -2.11%

**Q.** `NC(=O)c1cc(-c2ccc(F)cc2)cc(-c2ccncc2)c1N` was tested. Which inhibition did it give?
**A.** 5.99%

**Q.** How did the inhibition turn out when `COc1cc(Nc2ncc3c(C)nc(-c4cccc(Oc5ccccc5)c4)n3n2)cc(OC)c1OC` was run?
**A.** 1.19%

**Q.** Which inhibition does the source give for `C[C@@H](Oc1cc(-n2cnc3ccc(OC4CCN(C)CC4)cc32)sc1C(N)=O)c1ccccc1Cl` here?
**A.** 4.79%

**Q.** For `CN(c1ccc(NC(=O)Nc2c(Cl)cccc2Cl)cc1)c1ccnc(Nc2cccc(CS(C)(=O)=O)c2)n1`, which inhibition is on record?
**A.** 3.24%

**Q.** How did the inhibition turn out when `Cc1ccc(C(=O)NC2CCC2)cc1-c1ccc(C(=O)NCC2CC2)cc1` was run?
**A.** 1.01%

**Q.** How did the inhibition turn out when `COc1ccc2ncn(-c3cc(O[C@H](C)c4ccccc4Cl)c(C(N)=O)s3)c2c1` was run?
**A.** -0.3%

**Q.** `CCC(=O)Nc1ccc(C)c(-c2ccc(C(=O)NCC3CC3)cc2)c1` was tested. Which inhibition did it give?
**A.** 4.21%

**Q.** Which inhibition does the source give for `CCS(=O)(=O)c1ccc(OC)c(Nc2ncc(-c3ccccc3Cl)o2)c1` here?
**A.** 2.4%

**Q.** Which inhibition does the source give for `Fc1ccc(-c2c(-c3ccncc3)nc3n2CCS3)cc1` here?
**A.** 5.32%

**Q.** How did the inhibition turn out when `COC(=O)Nc1nc2ccc(Sc3ccc(NC(=O)Nc4cc(C(F)(F)F)ccc4F)cc3)cc2[nH]1` was run?
**A.** 2.62%

**Q.** `O=C(Nc1n[nH]c2cc(-c3cc(F)ccc3F)ccc12)C1CC1` was tested. Which inhibition did it give?
**A.** 2.61%

**Q.** For `CS(=O)(=O)CCNCc1cc(-c2cc3c(Nc4ccc(OCc5cccc(F)c5)c(Cl)c4)ncnc3s2)cs1`, which inhibition is on record?
**A.** 6.28%

**Q.** With `CCc1nccc2c1nc(-c1nonc1N)n2CC` as the compound, how does the inhibition read?
**A.** -0.76%

**Q.** `COc1cc(C)c(N(C)C(=O)CN(C)C)cc1Nc1nc(Nc2cccc(F)c2C(N)=O)c2cc[nH]c2n1` was tested. Which inhibition did it give?
**A.** 3.68%

**Q.** For `Nc1nccc(-c2c(-c3ccc(F)cc3)ncn2C2CCC(O)CC2)n1` (stereo not drawn), which inhibition is on record?
**A.** 1.78%

**Q.** With `O=C1NC(=O)C(c2cccc(Cl)c2)=C1Nc1ccc(Cl)c(C(=O)O)c1` as the compound, how does the inhibition read?
**A.** 4.67%

**Q.** `CN(C)CCCNc1nccc(-c2c(-c3ccc(F)cc3)nn3cc(C(F)(F)F)ccc23)n1` was tested. Which inhibition did it give?
**A.** 0.16%

**Q.** `Fc1ccc(-c2nc3n(c2-c2ccncc2)CCS3)cc1` was tested. Which inhibition did it give?
**A.** 2.79%
